In PubChem BioAssay:
Results filed as inconclusive are left out. Peptide text beside a SMILES is read from it.

Assay: inhibitors of polyQ protein aggregation (AID 1604)
Details: polyglutamine-induced protein aggregation inhibition assay; stronger effect = higher value; concentration not given here

**Q.** For CN[C@@H]1[C@H](O)[C@H](NC)[C@H]2O[C@@]3(O)C(=O)C[C@@H](C)O[C@H]3OC2[C@H]1O (stereo partly drawn), which inhibition of aggregation is on record?
**A.** Its inhibition of aggregation is 42.9%.

**Q.** With CC[C@@H](C(=O)C(C)[C@@H](O)[C@H](C)CCc1ccc(C)c(O)c1C(=O)O)C1OC(CC)(C2CC[C@](O)(CC)[C@H](C)O2)C[C@@H]1C (stereo partly drawn) as the compound, how does the inhibition of aggregation read?
**A.** The inhibition of aggregation was 74%.

**Q.** Which inhibition of aggregation does the source give for CCCCC(=O)OC1(C(=O)CO)C(C)CC2C3CCC4=CC(=O)C=CC4(C)[C@@]3(F)[C@@H](O)CC21C (stereo partly drawn) here?
**A.** Its inhibition of aggregation is 82%.

**Q.** Which inhibition of aggregation does the source give for O=c1c(O)cc2c(O)oc3c(=O)c(O)cc4c3c2c1CC=4O here?
**A.** Its inhibition of aggregation is 25.2%.

**Q.** Which inhibition of aggregation does the source give for CC[C@@]1(O)C[C@H](OC2CC(N(C)C)C(OC3CC(O)C(OC4CCC(=O)C(C)O4)C(C)O3)C(C)O2)c2c(cc3c(c2O)C(=O)c2c(O)cccc2C3=O)[C@H]1C(=O)OC (stereo partly drawn) here?
**A.** The inhibition of aggregation was 1.96%.

**Q.** With Cc1cc(Nc2ccccc2C(=O)O)ccc1Cl as the compound, how does the inhibition of aggregation read?
**A.** Its inhibition of aggregation is 77.8%.

**Q.** Which inhibition of aggregation does the source give for CC1CC2C3CCC4=CC(=O)C=CC4(C)[C@@]3(F)C(O)CC2(C)[C@@]1(O)C(=O)CO (stereo partly drawn) here?
**A.** The inhibition of aggregation was 59.3%.

**Q.** With NCCCCC(N)C(=O)NC(Cc1c[nH]c2ccccc12)C(=O)NC(CCCCN)C(=O)O (stereo not drawn) (H-Lys-Trp-Lys-OH; configuration not given here) as the compound, how does the inhibition of aggregation read?
**A.** Its inhibition of aggregation is 83.9%.

**Q.** Which inhibition of aggregation does the source give for CC(=O)N[C@@H](Cc1c[nH]c2ccccc12)C(N)=O here?
**A.** The inhibition of aggregation was 60.3%.

**Q.** For CCC(=O)O[C@@H](O[P@](=O)(CCCCc1ccccc1)CC(=O)N1C[C@H](C2CCCCC2)C[C@H]1C(=O)O)C(C)C, which inhibition of aggregation is on record?
**A.** The inhibition of aggregation was 47.1%.

**Q.** For C[C@@H]1OC(Oc2c(-c3ccc(O)c(O)c3)oc3cc(O)cc(O)c3c2=O)[C@H](O)[C@H](O)[C@H]1O (stereo partly drawn), which inhibition of aggregation is on record?
**A.** Its inhibition of aggregation is 72.2%.

**Q.** Which inhibition of aggregation does the source give for C=C1C(=O)OC2C1CCC1(C)CCC=C(C)C21 (stereo not drawn) here?
**A.** Its inhibition of aggregation is -33.3%.

**Q.** Which inhibition of aggregation does the source give for CC(NC(=O)C(NC(=O)OCc1ccccc1)C(C)C)C(=O)NC(CC(=O)O)C(=O)OC(F)F (stereo not drawn) here?
**A.** Its inhibition of aggregation is 0.68%.

Assay: protection against mutant huntingtin cytotoxicity, PC12 cells, LDH release (AID 1610)
Details: PC12 mutant huntingtin toxicity, final LDH at 4 uM, stronger effect = lower value

**Q.** Which normalised LDH release does the source give for CCCCC(=O)OC1(C(=O)CO)C(C)CC2C3CCC4=CC(=O)C=CC4(C)[C@@]3(F)[C@@H](O)CC21C (stereo partly drawn) here?
**A.** The normalised LDH release was 0.899.

**Q.** For CC[C@@]1(O)C[C@H](OC2CC(N(C)C)C(OC3CC(O)C(OC4CCC(=O)C(C)O4)C(C)O3)C(C)O2)c2c(cc3c(c2O)C(=O)c2c(O)cccc2C3=O)[C@H]1C(=O)OC (stereo partly drawn), which normalised LDH release is on record?
**A.** The normalised LDH release was 0.363.

**Q.** With C=C1C(=O)OC2C1CCC1(C)CCC=C(C)C21 (stereo not drawn) as the compound, how does the normalised LDH release read?
**A.** The normalised LDH release was 0.89.

**Q.** With CC(NC(=O)C(NC(=O)OCc1ccccc1)C(C)C)C(=O)NC(CC(=O)O)C(=O)OC(F)F (stereo not drawn) as the compound, how does the normalised LDH release read?
**A.** Its normalised LDH release is 0.83.

Assay: enhancers of glutamate uptake in motor neurons, MN-1 cell line (AID 1612);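 further: 0% = mean of DMSO vehicle wells on each plate; positive means more glutamate uptake than control and negative means less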
Details: MN-1 motor neuron cells, stronger effect = higher value

**Q.** For CN[C@@H]1[C@H](O)[C@H](NC)[C@H]2O[C@@]3(O)C(=O)C[C@@H](C)O[C@H]3OC2[C@H]1O (stereo partly drawn), which glutamate uptake change is on record?
**A.** The glutamate uptake change was 4.38%.

**Q.** For CC[C@@H](C(=O)C(C)[C@@H](O)[C@H](C)CCc1ccc(C)c(O)c1C(=O)O)C1OC(CC)(C2CC[C@](O)(CC)[C@H](C)O2)C[C@@H]1C (stereo partly drawn), which glutamate uptake change is on record?
**A.** The glutamate uptake change was -67.2%.

**Q.** With CCCCC(=O)OC1(C(=O)CO)C(C)CC2C3CCC4=CC(=O)C=CC4(C)[C@@]3(F)[C@@H](O)CC21C (stereo partly drawn) as the compound, how does the glutamate uptake change read?
**A.** Its glutamate uptake change is 9.55%.

**Q.** Which glutamate uptake change does the source give for O=c1c(O)cc2c(O)oc3c(=O)c(O)cc4c3c2c1CC=4O here?
**A.** The glutamate uptake change was -0.57%.

**Q.** For CC[C@@]1(O)C[C@H](OC2CC(N(C)C)C(OC3CC(O)C(OC4CCC(=O)C(C)O4)C(C)O3)C(C)O2)c2c(cc3c(c2O)C(=O)c2c(O)cccc2C3=O)[C@H]1C(=O)OC (stereo partly drawn), which glutamate uptake change is on record?
**A.** Its glutamate uptake change is 47.8%.

**Q.** With Cc1cc(Nc2ccccc2C(=O)O)ccc1Cl as the compound, how does the glutamate uptake change read?
**A.** The glutamate uptake change was -15.3%.

**Q.** For CC1CC2C3CCC4=CC(=O)C=CC4(C)[C@@]3(F)C(O)CC2(C)[C@@]1(O)C(=O)CO (stereo partly drawn), which glutamate uptake change is on record?
**A.** Its glutamate uptake change is -14.9%.

**Q.** For NCCCCC(N)C(=O)NC(Cc1c[nH]c2ccccc12)C(=O)NC(CCCCN)C(=O)O (stereo not drawn) (H-Lys-Trp-Lys-OH; configuration not given here), which glutamate uptake change is on record?
**A.** The glutamate uptake change was 46.5%.

**Q.** With CC(=O)N[C@@H](Cc1c[nH]c2ccccc12)C(N)=O as the compound, how does the glutamate uptake change read?
**A.** Its glutamate uptake change is -9.38%.

**Q.** For CCC(=O)O[C@@H](O[P@](=O)(CCCCc1ccccc1)CC(=O)N1C[C@H](C2CCCCC2)C[C@H]1C(=O)O)C(C)C, which glutamate uptake change is on record?
**A.** The glutamate uptake change was 4.48%.

**Q.** With C[C@@H]1OC(Oc2c(-c3ccc(O)c(O)c3)oc3cc(O)cc(O)c3c2=O)[C@H](O)[C@H](O)[C@H]1O (stereo partly drawn) as the compound, how does the glutamate uptake change read?
**A.** The glutamate uptake change was -4.44%.

**Q.** Which glutamate uptake change does the source give for C=C1C(=O)OC2C1CCC1(C)CCC=C(C)C21 (stereo not drawn) here?
**A.** The glutamate uptake change was 0.76%.

**Q.** For CC(NC(=O)C(NC(=O)OCc1ccccc1)C(C)C)C(=O)NC(CC(=O)O)C(=O)OC(F)F (stereo not drawn), which glutamate uptake change is on record?
**A.** Its glutamate uptake change is 2.37%.

Assay: reducers of polyQ inclusions in PC12 cells, cell-based, NGF-treated PC12, GFPQ80 (AID 1614);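 further: lower means fewer inclusions and 0 means no inclusions at all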
Details: PC12 NGF-treated GFP-polyQ80 inclusion reduction

**Q.** With CN[C@@H]1[C@H](O)[C@H](NC)[C@H]2O[C@@]3(O)C(=O)C[C@@H](C)O[C@H]3OC2[C@H]1O (stereo partly drawn) as the compound, how does the inclusion score read?
**A.** Its inclusion score is 2.

**Q.** Which inclusion score does the source give for O=c1c(O)cc2c(O)oc3c(=O)c(O)cc4c3c2c1CC=4O here?
**A.** Its inclusion score is 2.

**Q.** For Cc1cc(Nc2ccccc2C(=O)O)ccc1Cl, which inclusion score is on record?
**A.** The inclusion score was 1.

**Q.** With CC1CC2C3CCC4=CC(=O)C=CC4(C)[C@@]3(F)C(O)CC2(C)[C@@]1(O)C(=O)CO (stereo partly drawn) as the compound, how does the inclusion score read?
**A.** The inclusion score was 2.

**Q.** For NCCCCC(N)C(=O)NC(Cc1c[nH]c2ccccc12)C(=O)NC(CCCCN)C(=O)O (stereo not drawn) (H-Lys-Trp-Lys-OH; configuration not given here), which inclusion score is on record?
**A.** Its inclusion score is 2.

**Q.** With CCC(=O)O[C@@H](O[P@](=O)(CCCCc1ccccc1)CC(=O)N1C[C@H](C2CCCCC2)C[C@H]1C(=O)O)C(C)C as the compound, how does the inclusion score read?
**A.** Its inclusion score is 2.

**Q.** For C[C@@H]1OC(Oc2c(-c3ccc(O)c(O)c3)oc3cc(O)cc(O)c3c2=O)[C@H](O)[C@H](O)[C@H]1O (stereo partly drawn), which inclusion score is on record?
**A.** Its inclusion score is 2.

**Q.** For CC(NC(=O)C(NC(=O)OCc1ccccc1)C(C)C)C(=O)NC(CC(=O)O)C(=O)OC(F)F (stereo not drawn), which inclusion score is on record?
**A.** Its inclusion score is 2.
